Compound activity from PubChem BioAssay.
ALR H2O2 inh: inhibitors of human sulfhydryl oxidase ALR. 290,000 tested, 3.8% active. purified ALR, DTT oxidation, H2O2 HRP-luminol luminescence. AID 485317. inhibition, % (no concentration beside the values). P55789;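 active = mean replicate inhibition above about 79%, with every replicate also reaching it, limit read from the data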
IDE inh: inhibits human insulin-degrading enzyme in HEK cells; FAbetaB cleavage, fluorescence polarization; inhibition, % at 5.59 µM; P14735; 320,000 tested, 0.41% active;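 active = percent inhibition above the average of all tested compounds plus 3 SD, set per screening campaign, cut at about 16% in these data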;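 also: IDE supplied by intact live HEK cells; FP after avidin binding of uncleaved biotin substrate so inhibition keeps polarization high; 0% = DMSO wells and 100% = 60 µM reference IDE inhibitor Ii1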
Target sequence (P14735 whole entry, looked up): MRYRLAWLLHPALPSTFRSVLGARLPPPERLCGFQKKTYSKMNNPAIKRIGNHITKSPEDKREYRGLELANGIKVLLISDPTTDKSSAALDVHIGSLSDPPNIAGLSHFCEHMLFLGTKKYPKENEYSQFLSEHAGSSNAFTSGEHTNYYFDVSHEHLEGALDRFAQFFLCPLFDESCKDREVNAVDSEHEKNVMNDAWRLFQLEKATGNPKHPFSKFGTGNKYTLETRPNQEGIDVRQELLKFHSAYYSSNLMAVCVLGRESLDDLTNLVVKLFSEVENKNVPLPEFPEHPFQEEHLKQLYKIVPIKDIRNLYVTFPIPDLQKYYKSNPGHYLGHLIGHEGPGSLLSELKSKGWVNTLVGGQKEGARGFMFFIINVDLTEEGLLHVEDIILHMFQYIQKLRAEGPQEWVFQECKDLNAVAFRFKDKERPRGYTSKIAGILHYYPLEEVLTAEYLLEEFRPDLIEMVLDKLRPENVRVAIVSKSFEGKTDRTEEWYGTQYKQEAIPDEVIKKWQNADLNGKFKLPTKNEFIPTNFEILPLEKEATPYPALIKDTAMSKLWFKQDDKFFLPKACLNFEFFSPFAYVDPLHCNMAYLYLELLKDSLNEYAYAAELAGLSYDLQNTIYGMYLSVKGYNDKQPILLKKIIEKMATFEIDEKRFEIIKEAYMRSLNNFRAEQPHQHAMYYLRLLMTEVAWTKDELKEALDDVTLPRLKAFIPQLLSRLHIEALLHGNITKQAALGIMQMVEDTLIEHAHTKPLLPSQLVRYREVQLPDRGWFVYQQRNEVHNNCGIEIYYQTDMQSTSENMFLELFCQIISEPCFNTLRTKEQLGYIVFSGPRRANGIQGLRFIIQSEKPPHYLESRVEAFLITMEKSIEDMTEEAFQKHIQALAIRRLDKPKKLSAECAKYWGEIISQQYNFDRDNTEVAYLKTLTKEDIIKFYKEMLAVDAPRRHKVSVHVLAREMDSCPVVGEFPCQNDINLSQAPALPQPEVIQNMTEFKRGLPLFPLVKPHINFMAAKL
M18AAP inhibitor: PfM18AAP enzyme inhibition; recombinant PfM18AAP, H-Glu-NHMec fluorogenic cleavage; inhibition, % at 7.35 µM; 290,000 tested, 1.2% active; AID 1822;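 active = inhibition above the campaign mean inhibition over all tested compounds plus 3 SD, cut at about 28% in these data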;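 also: 0% = plate median of test compound wells and 100% = 2 mM ZnCl2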
CaV13 FRET inh: Primary screen for inhibitors of IQ motif and Ca2+-dependent inactivation inhibitor domain binding in CACNA1D, Förster resonance energy transfer in living cells, …; AID 743397; 340,000 tested, 0.098% active; HEK cells, CFP/YFP FRET ICDI-IQ, plate reader, 10 min; percent FRET-ratio fall versus neutral wells; inhibition, % at 12.3 µM;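 active = mean replicate inhibition of at least 30% and at least 1% of replicates passing that level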;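 also: 0% = median of the neutral control wells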
IDE cell activ: IDE (human) activation, cell-based | 340,000 tested, 0.073% active | activation, % at 5.96 µM | HEK cells, FAbeta-B cleavage, fluorescence polarization; 0% vehicle, 100% cell-free pure enzyme wells | AID 493087 | P14735;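 active = activation above the mean of all tested compounds plus 3 SD, set per screening campaign, cut at about 17% in these data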
PolyA inh: yeast polyadenylation inhibition. S. cerevisiae SKY197-pL101 polyadenylation reporter, beta-gal luminescence; efflux-impaired pdr1/pdr3 knockout yeast; score 100 = 6 SD above DMSO. activity score, % at 12 µM. 300,000 tested, 0.02% active;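 active = lowest replicate activity score at least 50, where 100 means six control SD above control mean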;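 also: yeast exposed to compound for 9 h at 30 °C; higher score means more reporter readthrough which indicates perturbed polyadenylation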
An asterisk follows results filed as active; ? = inconclusive; · = not tested or not shown. In the library only some 4.1% were active in any assay of this set; here they are far more common.

SMILES	ALR H2O2 inh	IDE inh	M18AAP inhibitor	CaV13 FRET inh	IDE cell activ	PolyA inh
Cc1cc(C)cc(-n2cccc2/C=C2/C(=N)N3C(=NC2=O)SN=C3S(C)(=O)=O)c1	88*	-1	0	-12	2	14
COc1cc(CCC(=O)OCC(=O)Nc2c(C)cccc2C(C)C)cc(OC)c1OC	-4	8	0	-15	0	-9
Cc1ccc(C(=O)Nc2ccccc2C(=O)N2CCOCC2)cc1[N+](=O)[O-]	·	6	2	-4	-1	16
O=C(c1cccnc1)N1CCN(c2ccc3ccccc3n2)CC1	-10	3	-7	-7	4	6
CS(=O)(=O)c1ccc(CNC(=O)C2(C(F)(F)F)C/C(=C/CCO)CCCO2)cc1 (stereo unspecified)	5	-1	·	-11	-2	7
O=C(c1ccco1)n1nc(-c2ccccc2)nc1NCc1ccco1	78*	4	5	-4	2	-12
COc1cc(/C=C/C(=O)OCC(=O)c2c(N)n(C)c(=O)n(C)c2=O)ccc1OCC#N	-1	3	-5	2	3	2
CC(C)c1ccc(/C=C/C(=O)NC(=S)Nc2ccc(CN3CCOCC3)cc2)cc1	48	18*	-10	7	-10	-89
Oc1cccc(/C=N/Nc2cccc3cccnc23)c1	·	·	24	7	7	-26
CCOC(=O)c1c(NC(=O)CSc2nnc(CNc3ccc(Cl)cc3)o2)sc(C)c1C	84*	2	3	-4	3	-3
CNC(=O)c1sc(N2N=C3/C(=C/c4ccccc4)CCCC3C2c2ccccc2)nc1C (stereo unspecified)	99*	7	-1	5	-3	10
CCOc1ncccc1C(=O)OCC(=O)NC1CCCCC1	13	1	·	-2	3	·
S=c1[nH]nc(-c2cccnc2)n1/N=C/c1ccc(Br)s1	3	-2	-8	-2	3	8
O=C(NNC(=O)c1ccc2c(c1)OCO2)NC1CCCCC1	14	1	30*	·	7	5
COc1cc(CNc2ccc(N3CCOCC3)cc2)ccc1OCC(=O)NC(C)(C)C	99*	-1	5	-19	1	11
CCCC1(C(=O)O)NC(c2ccccc2O)C2C(=O)N(Cc3ccccc3)C(=O)C21 (stereo unspecified)	-20	3	-1	-8	5	1
O=c1cc(CO)oc(C(Nc2ccccn2)c2ccccc2Cl)c1O (stereo unspecified)	·	-3	-2	-21	1	-2
CCCCNC(=O)CC1N=C2c3ccccc3N=C(SCC(=O)Nc3ccccc3OC)N2C1=O (stereo unspecified)	-3	2	0	-5	5	-11
NC(=O)c1ccsc1NC(=O)COC(=O)COc1ccccc1F	78*	-1	-7	-18	3	?
CCS(=O)(=O)N1Cc2ccccc2CC1C(=O)N1CCN(c2ccccc2)CC1 (stereo unspecified)	98*	-6	-5	-9	2	-7
Cc1ccc2occ(C3NC(C(=O)O)CS3)c(=O)c2c1 (stereo unspecified)	98*	3	31*	-5	3	1
COc1ccc(C(C)=O)cc1CSc1ccccn1	-9	-1	2	-5	2	-9
COc1ccc(-c2n[nH]c(=S)o2)c(OC)c1	90*	-2	-3	·	-2	0
COc1ccc(OCC(=O)Sc2ccc(C)cc2)cc1	98*	5	-4	-7	-1	-11
COc1ccc(CN=C(C)c2c(C(F)(F)F)[nH]n(-c3nc4ccccc4s3)c2=O)cc1	·	-5	2	-8	5	-6
SMILES	ALR H2O2 inh	IDE inh	M18AAP inhibitor	CaV13 FRET inh	IDE cell activ	PolyA inh
CC1CCc2c(sc(NC(=O)CSc3ncnc4c3cnn4-c3ccccc3Cl)c2C#N)C1 (stereo unspecified)	3	10	3	-4	-3	-1
CCN1/C(=C/c2ccc3cccc(C)c3[n+]2CC)Sc2ccccc21	10	53*	-3	-16	-63	-1
CC(Cc1ccccc1)N1CCCC1=O (stereo unspecified)	·	·	·	-5	-2	·
CCOC(=O)Cc1csc(Nc2ccc(Cl)cc2)n1	11	-1	1	-2	3	-29
O=C(CCN1CCN(c2ccccc2)CC1)NNC(=O)c1cccc2ccccc12	99*	3	-6	-6	0	20
CC(=O)C1=C(c2cccc([N+](=O)[O-])c2)N(C(C)=O)n2c(C)nnc2S1	98*	3	24	-17	-8	-49
Cc1cc(C(=O)COC(=O)c2cccnc2Cl)c(C)n1-c1c(C)n(C)n(-c2ccccc2)c1=O	11	2	-18	-11	1	-11
COc1cc(/C=C/c2[nH]c(=O)[nH]c(=O)c2[N+](=O)[O-])cc(OC)c1O	95*	·	21	11	3	-2
CCOc1cc(/C=C2/C(=O)ON=C2C)ccc1O	99*	1	25	-8	-2	-7
O=[N+]([O-])c1cccc(S(=O)(=O)N/N=C/c2ccc(O)cc2)c1	93*	-1	8	-5	4	1
COc1ccc(NC2CCCN(C(=O)c3csc(C)n3)C2)cc1 (stereo unspecified)	99*	-2	10	-7	9	-24
Cc1ccc(C(=O)CSc2nnc(-c3ccco3)n2C)cc1	19	1	-2	0	-2	0
COc1ccc(OC)c(NC(=O)CSc2nnc(Cn3nnc4ccccc43)n2C)c1	-22	0	-15	-4	4	7
Cc1cccc(N(C)C(=O)C2CCCN2S(=O)(=O)c2cccc3nsnc23)c1 (stereo unspecified)	-4	1	4	-7	8	25
O=C(Cc1ccccc1)NNc1ccc2ccccc2c1	9	4	10	-7	6	-28
COc1ccc(S(=O)(=O)N/N=c2\oc3c(OC)cccc3cc2S(=O)(=O)c2ccc(C)cc2)cc1OC	2	2	-7	-6	2	-9
Cc1cccc(-c2nc3sc(C)cc3c(=O)o2)c1	97*	5	2	-17	0	-17
Oc1ccc(Cl)cc1/C=N/c1nccs1	·	0	-2	-6	-5	15
COc1ccc(N(CCC#N)C(=O)/C(C#N)=C/c2cccs2)cc1	-16	3	7	6	-4	-7
O=C(O)c1cc(=O)[nH]c2ccc(S(=O)(=O)Nc3ccc(F)cc3)cc12	-1	1	7	-4	0	-18
NC(=O)Cc1ccc(Nc2nnc(-c3ccc(O)cc3)c3ccccc23)cc1	99*	5	-4	-3	0	6
